Calls of active or inactive are those of the source. Unless noted, calls come from the whole dose curve; as a rule, active = well fitted curve in the direction sought with a large enough effect in the repeat runs; inconclusive = weak or mixed curves; inactive = no such curve, though single readings can be large; an effect the other way counts as inactive or inconclusive.
Columns and labels:
[1] = tested on: thyroid hormone receptor (rat, GH3 cells); assay: qHTS assay to identify small molecule agonists of the thyroid receptor (TR) signaling pathway (AID 743066; calls by dose curve)
[2] = qHTS assay to identify small molecule antagonists of the estrogen receptor alpha (ER-alpha) signaling pathway using the BG1 cell line - cell viability counter screen (AID 743081);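 note: compound given together with 17beta-estradiol as the ER stimulus; nearly all actives have a fitted effect of over 45% in size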; note: potency is the fitted concentration of half-maximal effect
[3] = target: Aromatase (Homo sapiens) (UniProt P11511); assay: qHTS assay to identify aromatase inhibitors (AID 743083); note: nearly all actives have a fitted effect of over 55% in size; note: potency is the fitted concentration of half-maximal effect
Sequence of Aromatase (Homo sapiens) (P11511 whole entry, looked up): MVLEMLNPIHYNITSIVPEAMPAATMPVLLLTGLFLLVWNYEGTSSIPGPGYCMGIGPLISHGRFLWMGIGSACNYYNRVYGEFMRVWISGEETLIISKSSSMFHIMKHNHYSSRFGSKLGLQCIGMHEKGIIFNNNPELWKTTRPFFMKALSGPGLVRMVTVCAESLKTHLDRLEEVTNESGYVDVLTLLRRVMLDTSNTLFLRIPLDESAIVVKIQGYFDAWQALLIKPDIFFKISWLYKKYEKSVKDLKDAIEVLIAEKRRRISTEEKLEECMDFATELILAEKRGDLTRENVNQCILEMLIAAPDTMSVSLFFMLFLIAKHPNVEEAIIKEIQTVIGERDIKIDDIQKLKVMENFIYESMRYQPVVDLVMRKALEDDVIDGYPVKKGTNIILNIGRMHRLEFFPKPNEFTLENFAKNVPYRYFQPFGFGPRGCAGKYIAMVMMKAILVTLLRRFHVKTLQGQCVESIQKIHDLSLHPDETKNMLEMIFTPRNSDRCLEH

[4] = qHTS assay to identify aromatase inhibitors - cell viability counter screen (AID 743084);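 note: cells stimulated with testosterone during compound exposure; nearly all actives have a fitted effect of over 55% in size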; note: potency is the fitted concentration of half-maximal effect
[5] = qHTS assay to identify small molecule that activate the aryl hydrocarbon receptor (AhR) signaling pathway - cell viability counter screen (AID 743086); note: nearly all actives have a fitted effect of over 45% in size; note: potency is the fitted concentration of half-maximal effect
Outline: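 Cytotoxicity counter screen: CellTiter-Fluor signal (30 min, 37 C) in 4000 HepG2 cells/well carrying the DRE-luciferase reporter, following 24 h compound exposure at 37 C.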

[6] = target: Peroxisome proliferator-activated receptor gamma (Homo sapiens) (UniProt P37231); assay: qHTS assay to identify small molecule agonists of the peroxisome proliferator-activated receptor gamma (PPARg) signaling pathway (AID 743094; active = well fitted activation curve with a large enough effect in the signal ratio in the repeat runs, not every such curve was filed as active; inconclusive = weak or mixed curves, or effect the other way; inactive = no such curve, though single readings can be large or run the other way; the % refers to the signal ratio)
Sequence of Peroxisome proliferator-activated receptor gamma (Homo sapiens) (P37231 whole entry, looked up): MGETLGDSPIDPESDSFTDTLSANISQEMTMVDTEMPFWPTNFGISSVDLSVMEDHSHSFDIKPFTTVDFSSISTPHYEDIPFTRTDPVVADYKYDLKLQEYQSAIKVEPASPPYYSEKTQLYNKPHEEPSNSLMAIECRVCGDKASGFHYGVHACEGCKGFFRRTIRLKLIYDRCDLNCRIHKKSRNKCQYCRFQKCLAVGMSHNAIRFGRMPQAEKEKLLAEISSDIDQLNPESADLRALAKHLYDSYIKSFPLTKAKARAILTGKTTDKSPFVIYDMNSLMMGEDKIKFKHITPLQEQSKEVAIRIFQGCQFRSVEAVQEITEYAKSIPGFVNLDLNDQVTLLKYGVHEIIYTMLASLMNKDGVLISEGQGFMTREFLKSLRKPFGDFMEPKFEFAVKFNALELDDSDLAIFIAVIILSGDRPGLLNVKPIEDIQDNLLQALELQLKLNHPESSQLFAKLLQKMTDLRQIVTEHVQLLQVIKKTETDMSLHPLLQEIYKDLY
Outline: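 Compounds dissolved in DMSO were added to PPARg UAS-bla HEK293H cells for 17 h at 37C, and reporter expression was quantified by fluorescence intensity after 1 h with LiveBLAzer B/G FRET substrate.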

[7] = qHTS assay for small molecule agonists of the antioxidant response element (ARE) signaling pathway - cell viability counter screen (AID 743203; calls by dose curve; note: nearly all actives have a fitted effect of over 55% in size; note: potency is the fitted concentration of half-maximal effect)
Outline: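 Following 16 hrs of compound treatment at 37C, HepG2 cells with an ARE-controlled beta-lactamase gene were lysed with CellTiter-Glo. Luminescence was read after 30 min at room temperature.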

[8] = qHTS assay for small molecule activators of the heat shock response signaling pathway - cell viability counter screen (AID 743209); note: nearly all actives have a fitted effect of over 50% in size; note: potency is the fitted concentration of half-maximal effect
Outline: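 Readout: CellTiter-Glo luminescence, 30 min at room temperature. System: HSE-bla HeLa cells, 1500/well, plated overnight. Treatment: compounds in DMSO, 5 h at 37 C.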

[9] = qHTS assay to identify small molecule agonists of the peroxisome proliferator-activated receptor delta (PPARd) signaling pathway - cell viability counter screen (AID 743211); note: nearly all actives have a fitted effect of over 55% in size; note: potency is the fitted concentration of half-maximal effect
Outline: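 Following 5 h plating at 37 C and 5% CO2, PPARd UAS-bla HEK293H cells took up test compounds for 17 h. Viability was quantified by luminescence 30 min after CellTiter-Glo addition at room temperature.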

[10] = target: Peroxisome proliferator-activated receptor delta (Homo sapiens) (UniProt Q03181); assay: qHTS assay to identify small molecule agonists of the peroxisome proliferator-activated receptor delta (PPARd) signaling pathway (AID 743212; calls by dose curve;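 note: HEK293H cells with PPARd UAS beta-lactamase reporter GeneBLAzer system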)
Sequence of Peroxisome proliferator-activated receptor delta (Homo sapiens) (Q03181 whole entry, looked up): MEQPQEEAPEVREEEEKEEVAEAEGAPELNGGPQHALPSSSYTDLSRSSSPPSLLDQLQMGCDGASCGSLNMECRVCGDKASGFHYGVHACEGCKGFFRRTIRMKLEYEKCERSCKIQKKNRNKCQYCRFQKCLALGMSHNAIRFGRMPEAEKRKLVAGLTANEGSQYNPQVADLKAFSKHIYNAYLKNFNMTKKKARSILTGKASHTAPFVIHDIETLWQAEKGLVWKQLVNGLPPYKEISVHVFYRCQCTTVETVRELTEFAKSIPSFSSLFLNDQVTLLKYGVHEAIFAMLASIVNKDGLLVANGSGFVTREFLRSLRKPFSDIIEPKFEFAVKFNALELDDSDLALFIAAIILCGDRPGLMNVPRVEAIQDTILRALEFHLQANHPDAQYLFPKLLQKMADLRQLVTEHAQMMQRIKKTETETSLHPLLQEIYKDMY
Outline: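 HEK293H PPARd-bla cells; 5 h preincubation 37 C/5% CO2; compound (DMSO) 37 C; LiveBLAzer B/G FRET substrate 2 h RT; fluorescence intensity.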

[11] = qHTS assay to identify small molecule antagonists of the estrogen receptor alpha (ER-alpha) signaling pathway - cell viability counter screen (AID 743074; calls by dose curve;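 note: HEK293 cells carrying ER-alpha-UAS-bla reporter stimulated with 17beta-estradiol; nearly all actives have a fitted effect of over 45% in size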; note: potency is the fitted concentration of half-maximal effect)
[12] = target: Estrogen receptor (Homo sapiens) (UniProt P03372); assay: qHTS assay to identify small molecule agonists of the estrogen receptor alpha (ER-alpha) signaling pathway (AID 743075; calls by dose curve;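 note: HEK293 GripTite cells with ER-alpha and UAS-driven beta-lactamase reporter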; note: potency is the fitted concentration of half-maximal effect)
Sequence of Estrogen receptor (Homo sapiens) (P03372 whole entry, looked up): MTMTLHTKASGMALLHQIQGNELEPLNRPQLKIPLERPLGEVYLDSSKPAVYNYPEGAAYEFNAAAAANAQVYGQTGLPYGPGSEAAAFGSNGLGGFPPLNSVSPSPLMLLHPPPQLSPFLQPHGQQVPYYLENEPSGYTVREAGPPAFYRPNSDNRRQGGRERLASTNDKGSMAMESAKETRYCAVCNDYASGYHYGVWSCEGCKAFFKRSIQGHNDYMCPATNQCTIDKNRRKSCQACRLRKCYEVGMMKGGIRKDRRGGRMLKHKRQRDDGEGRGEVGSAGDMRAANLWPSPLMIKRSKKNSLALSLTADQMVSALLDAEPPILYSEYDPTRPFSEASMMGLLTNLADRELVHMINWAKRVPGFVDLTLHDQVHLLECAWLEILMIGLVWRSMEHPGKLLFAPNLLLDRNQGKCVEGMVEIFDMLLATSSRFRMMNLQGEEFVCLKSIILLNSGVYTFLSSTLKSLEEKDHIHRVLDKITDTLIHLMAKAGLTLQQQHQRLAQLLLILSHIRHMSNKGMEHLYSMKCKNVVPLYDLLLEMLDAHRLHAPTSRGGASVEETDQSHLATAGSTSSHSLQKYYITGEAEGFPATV

[13] = qHTS assay to identify small molecule antagonists of the estrogen receptor alpha (ER-alpha) signaling pathway using the BG1 cell line (AID 743080; calls by dose curve;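 note: BG1 cells stimulated with 17beta-estradiol alongside compound; nearly all actives have a fitted effect of over 25% in size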; note: potency is the fitted concentration of half-maximal effect); details: BG1Luc4E2 ERE-luciferase antagonist mode, luminescence; activity change, negative = inhibition: at 70.3 µM (top of the series)
Outline: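 Luminescence from a 4×ERE-luciferase reporter in BG1-Luc-4E2 cells served as read-out. Cells, pre-cultured 5 days in stripped-serum phenol-red-free medium, were exposed to compound with 17beta-estradiol co-stimulation for 21.5 h at 37 C.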

[14] = qHTS assay for small molecule agonists of the antioxidant response element (ARE) signaling pathway (AID 743202; active = well fitted activation curve with a large enough effect in the signal ratio in the repeat runs, not every such curve was filed as active; inconclusive = weak or mixed curves, or effect the other way; inactive = no such curve, though single readings can be large or run the other way; the % refers to the signal ratio; note: potency is the fitted concentration of half-maximal effect)
Outline: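 Quantitative high-throughput format in HepG2 cells bearing an integrated ARE-beta-lactamase reporter. Compound exposure lasted 16 h at 37 C, and fluorescence was read 2 h after adding LiveBLAzer B/G substrate at room temperature.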

[15] = target: Estrogen receptor (Homo sapiens) (UniProt P03372); assay: qHTS assay to identify small molecule antagonists of the estrogen receptor alpha (ER-alpha) signaling pathway (AID 743069; active = well fitted curve in the direction sought with a large enough effect in the signal ratio in the repeat runs, not every such curve was filed as active; inconclusive = weak or mixed curves, or effect the other way; inactive = no such curve, though single readings can be large or run the other way; the % refers to the signal ratio; note: potency is the fitted concentration of half-maximal effect)
Outline: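 ER-alpha-UAS-bla GripTite HEK293 line; 2% charcoal-stripped FBS overnight; plated, 4 hr 37C/5% CO2; cpd in DMSO + 17beta-estradiol, 18 hr 37C; LiveBLAzer B/G FRET substrate 2 hr RT; fluorescence intensity.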

[16] = target: Estrogen receptor (Homo sapiens) (UniProt P03372); assay: qHTS assay to identify small molecule agonists of the estrogen receptor alpha (ER-alpha) signaling pathway using the BG1 cell line (AID 743079); details: BG1Luc4E2 cells, ERE-luciferase agonist, 22 h; activation: at 70.3 µM (top of the series); note: nearly all actives have a fitted effect of over 20% in size; note: potency is the fitted concentration of half-maximal effect
[17] = target: Aryl hydrocarbon receptor (Homo sapiens) (UniProt P35869); assay: qHTS assay to identify small molecule that activate the aryl hydrocarbon receptor (AhR) signaling pathway (AID 743085); note: nearly all actives have a fitted effect of over 15% in size; note: potency is the fitted concentration of half-maximal effect;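 for activation: HG2L7.5c1 human HepG2 liver cells with stably integrated DRE-driven firefly reporter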
Sequence of Aryl hydrocarbon receptor (Homo sapiens) (P35869 whole entry, looked up): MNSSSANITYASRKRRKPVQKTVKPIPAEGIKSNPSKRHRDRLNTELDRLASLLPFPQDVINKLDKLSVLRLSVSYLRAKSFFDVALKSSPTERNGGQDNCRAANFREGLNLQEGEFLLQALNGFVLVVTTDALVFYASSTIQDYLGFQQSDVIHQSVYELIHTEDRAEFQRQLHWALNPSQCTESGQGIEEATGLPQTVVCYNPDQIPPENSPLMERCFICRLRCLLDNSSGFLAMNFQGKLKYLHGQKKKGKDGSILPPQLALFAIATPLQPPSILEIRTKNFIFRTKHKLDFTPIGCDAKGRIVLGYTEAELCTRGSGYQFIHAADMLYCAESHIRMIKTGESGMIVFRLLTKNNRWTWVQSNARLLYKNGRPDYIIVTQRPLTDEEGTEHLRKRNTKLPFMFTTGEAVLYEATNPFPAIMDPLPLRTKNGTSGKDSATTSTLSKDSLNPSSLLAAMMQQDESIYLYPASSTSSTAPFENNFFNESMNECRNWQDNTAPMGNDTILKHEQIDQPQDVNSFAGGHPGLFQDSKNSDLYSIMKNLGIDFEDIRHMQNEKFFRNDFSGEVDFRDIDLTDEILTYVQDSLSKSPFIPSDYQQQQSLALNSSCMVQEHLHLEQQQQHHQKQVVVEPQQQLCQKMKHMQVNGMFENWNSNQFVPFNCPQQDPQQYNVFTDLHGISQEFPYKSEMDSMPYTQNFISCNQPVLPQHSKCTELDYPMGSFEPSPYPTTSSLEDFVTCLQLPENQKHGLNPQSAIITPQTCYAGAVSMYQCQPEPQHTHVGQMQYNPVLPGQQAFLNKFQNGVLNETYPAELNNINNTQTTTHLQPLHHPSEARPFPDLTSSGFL
Outline: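 Measured in HG2L7.5c1 cells: CellTiter-Fluor signal (30 min incubation, 37C) for viability, then luciferase luminescence (30 min, room temperature). Compound contact time was 24 h at 37C, following a 5 h pre-incubation.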

[18] = qHTS assay to identify small molecule antagonists of the peroxisome proliferator-activated receptor gamma (PPARg) signaling pathway - cell viability counter screen (AID 743194); note: nearly all actives have a fitted effect of over 55% in size; note: potency is the fitted concentration of half-maximal effect
Outline: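 Viability was measured as CellTiter-Glo luminescence in GeneBLAzer PPARg UAS-bla HEK293H cells. These cells had been exposed 17 h at 37 C to compounds together with rosiglitazone at 50 nM final, with the beta-lactamase readout taken in the same wells.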

[19] = qHTS assay for small molecule activators of the heat shock response signaling pathway (AID 743210; active = well fitted activation curve with a large enough effect in the signal ratio in the repeat runs, with a control signal flat, not every such curve was filed as active; inconclusive = weak or mixed curves; the % refers to the signal ratio;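 note: HeLa cells with beta-lactamase reporter driven by heat shock elements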)
Outline: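 HeLa HSE-bla cells, overnight plating; cpd in DMSO 5 h, 37 C; LiveBLAzer B/G FRET substrate 2.5 h RT; fluorescence intensity read.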

[20] = target: Peroxisome proliferator-activated receptor gamma (Homo sapiens) (UniProt P37231); assay: qHTS assay to identify small molecule antagonists of the peroxisome proliferator-activated receptor gamma (PPARg) signaling pathway (AID 743191; calls by dose curve; note: nearly all actives have a fitted effect of over 30% in size)
Outline: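 Beta-lactamase reporter under UAS control in HEK293H PPARg-bla cells; compound treatment 17 h at 37C. Read-out: fluorescence intensity after 1 h room-temperature incubation with LiveBLAzer B/G FRET substrate.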

Measured: Potency

CCCCCCC(C)Nc1ccc(Nc2ccccc2)cc1 (stereo unspecified)
inactive: [1] | [2] | [3] | [4] | [5] | [6] | [7] | [10]
active: [8] 49 µM | [9] 43.6 µM

O=C1Nc2ccc(Cl)cc2[C@@](C#CC2CC2)(C(F)(F)F)O1
active: [13] 33.5 µM | [3] 23.7 µM | [14] 13.3 µM | [8] 5.31 µM
inactive: [11] | [12] | [2] | [5] | [6] | [7] | [10]

C=CC(C)(CCC=C(C)C)OC(=O)/C=C/c1ccccc1 (stereo unspecified)
active: [16] 61.1 µM
not listed: [1] | [4] | [8] | [14] | [19] | [20]
inactive: all other assays above

CN(C)c1ccc(N=NS(=O)(=O)O)cc1
active: [17] 14.5 µM | [14] 8.63 µM
inactive: [1] | [7] | [8]

CCN(CC)CCNc1ccc(CO)c2sc3ccccc3c(=O)c12
inactive: [11] | [12] | [3] | [4] | [8] | [19] | [10]
active: [15] 30.1 µM [inconclusive] | [2] 13.3 µM | [17] 0.531 µM | [5] 6.68 µM | [7] 6.68 µM | [9] 18.8 µM

COc1cc(C=C2CCC/C(=C\c3ccc(O)c(OC)c3)C2=O)ccc1O
active: [15] 15.1 µM [inconclusive] | [3] 21.1 µM | [4] 21.1 µM | [5] 23.7 µM | [18] 21.1 µM | [7] 26.6 µM | [9] 29.8 µM
inactive: [12] | [13] | [17]

CCCCN(CCCC)CCC(O)c1cc2c(Cl)cc(Cl)cc2c2cc(C(F)(F)F)ccc12 (stereo unspecified)
active: [9] 33.5 µM
not listed: [1] | [8] | [14] | [18] | [20]
inactive: all other assays above

CCN(CC)CCCN(c1ccccc1)C1Cc2ccccc2C1
active: [11] 19 µM | [2] 29.8 µM | [3] 26.6 µM | [4] 29.8 µM | [5] 13.3 µM
inactive: [12] | [17] | [20] | [7] | [8] | [19] | [10]

CCCCOc1ccc(C(=O)CCN2CCCCC2)cc1
active: [16] 4.52 µM | [7] 26.6 µM | [9] 11.9 µM
not listed: [1] | [13] | [14] | [17] | [19]
inactive: all other assays above

Cc1cc2c(C(C)C)c(O)c(O)c(C=O)c2c(O)c1-c1c(C)cc2c(C(C)C)c(O)c(O)c(C=O)c2c1O
inactive: [12] | [17]
active: [15] 9.52 µM [inconclusive] | [11] 21.3 µM | [3] 21.1 µM | [4] 26.6 µM | [18] 8.41 µM | [7] 8.41 µM | [8] 13.3 µM | [9] 9.44 µM

CC(C)(C)CC(C)(C)c1ccccc1O
active: [11] 49.2 µM | [12] 22 µM [inconclusive] | [16] 1.38 µM | [3] 48.8 µM | [4] 48.8 µM | [18] 43.9 µM | [7] 61.4 µM | [9] 43.9 µM
inactive: [17] | [5] | [10]

CC(C(O)c1ccccc1)N(C)CCOC(c1ccccc1)c1ccccc1 (stereo unspecified)
active: [3] 29.8 µM | [9] 29.8 µM
inactive: [15] | [12] | [13] | [17] | [5] | [20] | [18] | [19]

Cc1nc(Nc2ncc(C(=O)Nc3c(C)cccc3Cl)s2)cc(N2CCN(CCO)CC2)n1
active: [3] 1.33 µM | [17] 1.19 µM | [5] 9.44 µM
inactive: [11] | [12] | [4] | [18] | [8] | [19] | [10]

Reference: PubChem BioAssay (Tox21)
